PubChem BioAssay

The compounds below were run against Left-right determination factor 2 (Homo sapiens) (UniProt O00292) (assay: small molecules binding LEFTY2 protein – biochemical, small-molecule microarray, 635 nm fluorescence scan, primary screen (AID 1110)). Settings: higher = more signal.
Sequence of Left-right determination factor 2 (Homo sapiens) (O00292 whole entry, looked up): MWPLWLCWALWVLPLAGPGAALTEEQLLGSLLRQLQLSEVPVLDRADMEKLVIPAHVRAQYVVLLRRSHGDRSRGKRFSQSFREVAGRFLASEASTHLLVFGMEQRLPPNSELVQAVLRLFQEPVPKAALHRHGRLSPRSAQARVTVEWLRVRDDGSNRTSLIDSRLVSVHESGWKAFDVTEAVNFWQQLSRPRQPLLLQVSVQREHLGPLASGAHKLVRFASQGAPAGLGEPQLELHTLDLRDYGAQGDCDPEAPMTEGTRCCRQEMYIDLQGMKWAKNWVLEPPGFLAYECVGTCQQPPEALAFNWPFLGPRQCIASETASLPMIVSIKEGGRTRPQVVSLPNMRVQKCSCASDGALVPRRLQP
Compound `CCOC(=O)C[C@H]1[C@H](OC(=O)c2ccccc2-c2ccccc2)[C@@H](NC(=O)c2ccccc2)c2cc(OCCCO)ccc2N1C(=O)Cc1ccc(OC)cc1` has a composite z-score of -0.0713.
Work on `C=CCC(OC(C)=O)[C@@H]1[C@@H](N(Cc2ccc(-c3cccc(C(F)(F)F)c3)o2)C(=O)c2cccc3ccccc23)c2cc(OCCCO)ccc2N1C(=O)c1ccc(-c2ccccc2)cc1` (stereo not given in full) yielded a composite z-score of 0.0289.
`C[C@H]1ON(c2ccccc2)[C@@H](c2ccccc2)[C@@H]1C(=O)N1C(=O)OC[C@@H]1c1ccccc1` gave a composite z-score of 0.521.
Compound `COCCOC(=O)N1C(=O)[C@@]2(c3cc(C#CCNC(N)=O)ccc31)[C@H](C(N)=O)[C@H]1C(=O)O[C@H](c3ccccc3)[C@H](c3ccccc3)N1[C@@H]2c1ccc(OCCO)cc1` has a composite z-score of 0.582.
Compound `CCCC=C(CCC)[C@@H](NS(=O)(=O)c1cccc2cccnc12)c1ccc(C(=O)OC)cc1` has a composite z-score of 0.804.
With `CCOC(=O)C1=CC[C@@H](c2ccccc2)N(S(=O)(=O)c2ccc(C)cc2)[C@H]1C=C(C)C` the composite z-score was 0.407.
`C#CCNS(=O)(=O)N(C)C` showed a composite z-score of 0.713.
With `O=C1O[C@H](c2ccccc2)[C@H](c2ccccc2)N2[C@H]1[C@@H](C(=O)N1CCN(c3ncccn3)CC1)[C@]1(C(=O)Nc3ccc(C#CCCO)cc31)[C@H]2c1ccc(OCCO)cc1` the composite z-score was 1.35.
For `COCCOC(=O)N1C(=O)[C@@]2(c3cc(C#CC4(O)CCCCCC4)ccc31)[C@H](C(=O)N1CCN(c3ncccn3)CC1)[C@H]1C(=O)O[C@H](c3ccccc3)[C@H](c3ccccc3)N1[C@@H]2c1ccc(O)cc1`, the composite z-score was -0.28.
For `Cc1cc(C)c(C(O)C2C=CC3C(=O)N(c4ccccc4)C(=O)C3N2Nc2ccc([N+](=O)[O-])cc2)c(C)c1` (stereo not given), the composite z-score was 0.38.
`Cc1ccc(S[C@]2(C(=O)O)CC(=O)N(C3CCCCC3)[C@@H]2c2ccc(CO)cc2)cc1` gave a composite z-score of -0.442.
`CCOc1cc(C(O)C2C=CC3C(=O)NC(=O)C3N2Nc2ccccn2)ccc1O` (stereo not given) showed a composite z-score of 0.205.
Work on `CC(=O)NCCCC[C@@H]1NC(=O)[C@@H]2C[C@H](C(=O)NCCCC[N+](C)(C)C)[C@H](c3cccc(OCCO)c3)N2C1=O` yielded a composite z-score of 0.0711.
In the case of `COc1ccc([Si](C)(C)[C@@H]2[C@@H](CC(=O)N(CCO)Cc3ccccc3)O[C@]3(C(=O)N(Cc4ccc(N5CCOC5=O)cc4)c4ccccc43)[C@H]2C)cc1`, the composite z-score is reported as 0.491.
`COC(=O)[C@]1(Cc2ccccc2CN=[N+]=[N-])N=C(c2ccc(OCCCO)cc2)O[C@@H]1c1ccccc1CN=[N+]=[N-]` gave a composite z-score of -0.624.
With `CN(C)C(=O)[C@]1(Cc2ccccc2N=[N+]=[N-])N=C(c2ccc(OCCCO)cc2)O[C@@H]1c1ccccc1CN=[N+]=[N-]` the composite z-score was 0.234.
`CC(C)(C)OC(=O)CC[C@@]1(C(=O)N2CCCCC2)N=C(c2ccc(OCCCO)cc2)O[C@@H]1c1ccccc1CN=[N+]=[N-]` gave a composite z-score of 0.0083.
`CCN(CC)c1ccc(N2CC=CC34O[C@@H]5/C=C\CCCOC(=O)C5[C@H]3C(=O)N(CCCCCO)[C@@H]4C2=O)cc1` (stereo not given in full) gave a composite z-score of -1.57.
Compound `[N-]=[N+]=Nc1ccccc1C[C@]1(C(=O)NCCN2CCOCC2)N=C(c2ccc(OCCCO)cc2)O[C@H]1c1ccccc1N=[N+]=[N-]` has a composite z-score of 0.863.
`COC(=O)[C@]1(Cc2ccccc2CN=[N+]=[N-])N=C(c2ccc(OCCCO)cc2)O[C@@H]1c1ccccc1` showed a composite z-score of -1.63.
In the case of `COCCOC(=O)N1C(=O)[C@@]2(c3cc(C#Cc4ccc(OC)cc4)ccc31)[C@H](C(=O)N1CCc3cc(OC)c(OC)cc3C1)[C@H]1C(=O)O[C@H](c3ccccc3)[C@H](c3ccccc3)N1[C@@H]2c1ccc(O)cc1`, the composite z-score is reported as 0.582.
With `COCCOC(=O)N1C(=O)[C@@]2(c3cc(C#CCCO)ccc31)[C@H](C(=O)NC[C@H](O)c1ccccc1)[C@H]1C(=O)O[C@H](c3ccccc3)[C@H](c3ccccc3)N1[C@@H]2c1ccccc1OCCO` the composite z-score was 0.966.
`COc1ccccc1CN1C(=O)c2ccccc2[C@@H](C(=O)NCC(C)C)[C@@H]1c1ccc(CO)cc1` was tested, and the composite z-score was 0.13.
`C=CCN1C(=O)[C@@]2(O[C@@H](CCn3cc([C@H](O)c4ccccc4)nn3)[C@H]([Si](C)(C)c3ccc(OC)cc3)[C@H]2C)c2cc(NC(=O)c3ccc(OC)cc3)ccc21` showed a composite z-score of 0.426.
`O=C(O)[C@]1(CCS(=O)(=O)c2ccccc2)N=C(c2ccc(OCCCO)cc2)O[C@@H]1c1ccccc1` showed a composite z-score of -0.004.
`CN(C)CCCN1C(=O)[C@@]2(Cc3ccccc31)c1ccccc1C(=O)N(Cc1ccccc1)[C@H]2c1ccc(CO)cc1` gave a composite z-score of -0.0359.
For `COC(=O)C(CC#Cc1ccc2c(c1)[C@]1(C(=O)N2)[C@H](c2ccc(O)cc2)N2[C@H](c3ccccc3)[C@H](c3ccccc3)OC(=O)[C@H]2[C@@H]1C(N)=O)C(=O)OC`, the composite z-score was -0.91.
`O=C1C2C=CC(C(O)c3ccc(Br)cc3)N(Nc3ccccc3)C2C(=O)N1c1ccccc1` (stereo not given) gave a composite z-score of -0.853.
Compound `O=C(O)[C@@]1(Cc2ccccc2)COC(c2ccc(OCCCO)cc2)=N1` has a composite z-score of -0.714.
With `COC(=O)c1ccc(OC)c(/C=C\CC(CCc2ccccc2)OC(=O)c2ccncc2)c1` (stereo not given) the composite z-score was 1.45.
Compound `COC(=O)[C@@]1(Cc2ccc(OC)cc2)[C@H]2c3cc(C(=O)N4CCCC4)n(CCc4ccc(O)c(OC)c4)c3C[C@H]2CN1C(=O)c1ccccc1` has a composite z-score of -0.448.
Compound `C[N+](C)(C)CCCC[C@@H]1NC(=O)[C@H]2C[C@@H](C(=O)NCCCCCCN)[C@@H](c3cccc(OCCO)c3)N2C1=O` has a composite z-score of 1.39.
Work on `COC(=O)[C@]1(Cc2ccccc2N=[N+]=[N-])N=C(c2ccc(OCCCO)cc2)O[C@@H]1c1ccccc1` yielded a composite z-score of -0.96.
Work on `CC(C)N1C(=O)c2ccccc2[C@](C)(C(=O)O)[C@@H]1c1ccc(CO)cc1` yielded a composite z-score of -1.23.
`COc1ccc(C(=O)Nc2ccc3c(c2)[C@]2(O[C@@H](CCO)[C@H]([Si](C)(C)c4ccc(OC)cc4)[C@H]2C)C(=O)N3Cc2ccccc2)cc1` showed a composite z-score of 0.793.
